Screens: PubChem, National Center for Advancing Translational Sciences (NCATS)
D1 agonist: agonists of human D1 dopamine receptor | hit rate 1% among 360,000 | AID 504660 | HEK293 T-REx D1 cells, calcium flux, agonist mode | P21728 | activation, % at 2 µM; also: 0% is about no effect
Target sequence (P21728 whole entry, looked up): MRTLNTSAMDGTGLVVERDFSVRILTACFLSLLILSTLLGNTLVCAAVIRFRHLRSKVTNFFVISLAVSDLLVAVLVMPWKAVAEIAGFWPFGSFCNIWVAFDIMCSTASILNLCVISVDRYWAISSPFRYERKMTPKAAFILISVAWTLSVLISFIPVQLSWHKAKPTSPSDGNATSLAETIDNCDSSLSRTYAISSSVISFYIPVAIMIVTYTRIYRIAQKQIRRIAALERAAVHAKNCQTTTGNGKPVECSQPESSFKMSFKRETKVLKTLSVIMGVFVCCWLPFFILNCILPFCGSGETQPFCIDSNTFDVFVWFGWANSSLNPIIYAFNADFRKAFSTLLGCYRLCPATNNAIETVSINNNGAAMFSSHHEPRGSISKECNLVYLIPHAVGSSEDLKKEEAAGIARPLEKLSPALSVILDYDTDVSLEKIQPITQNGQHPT
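Inducible HEK293 T-REx D1 cells, force-coupled to calcium signalling, were plated at 4000 cells/well with tetracycline and held overnight at 30 C. After no-wash calcium dye loading, compound-evoked calcium rise over 180 s flagged agonists.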
TRHR PAM: TRH receptor (human) allosteric enhancement. P34981. TRHR cells, fluo-8 calcium fluorescence, EC20 TRH enhancement. enhancement, % at 2 µM. hit rate 0.66% among 360,000. AID 493056; in the data active = enhancement above about 30%; also: 0% is about no effect
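TRHR-expressing cells loaded with fluo-8 calcium dye were read kinetically (ex 480/em 530) during compound addition, then stimulated with an EC20 of TRH (10 nM final). Enhancement of the Gq-mediated intracellular calcium response was scored.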
D1 antagonist: antagonists of human D1 dopamine receptor | AID 504652 | P21728 | HEK293 TREx D1 cells, calcium flux, dopamine EC80; hits give low values | activity change, negative = inhibition, % at 10 µM | hit rate 3.2% among 360,000; in the data active = activity change below about -30%; also: % is scaled to controls: 0 for no effect and ±100 for the full control effect
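Tetracycline-induced HEK293 Trex D1 cells, force-coupled to calcium, dye-loaded; compounds added and read 180 s, then EC80 dopamine added and calcium flux tracked kinetically another 180 s.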
D1 PAM: human D1 dopamine receptor positive modulation. potentiation, % at 10 µM. AID 504651. HEK293 TREx D1 cells, calcium flux, dopamine EC20 potentiation. P21728. hit rate 0.036% among 360,000; in the data active = potentiation above about 30%; also: 0% is about no effect
TRHR ag: activates the human TRH receptor | hit rate 0.18% among 360,000 | activation, % at 2 µM | TRHR cells, calcium flux fluo-8, FDSS agonist mode | P34981; also: 0% is about no effect
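Agonist-mode FDSS calcium read (Ex 480/Em 530, 1 s cycles) in 1536-well TRHR cells with fluo-8 dye, after 10-cycle baseline and 23 nL compound addition; TRH at EC20 (10 nM final) added afterwards for the enhancer phase.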
The depositor's hits bear a star; . = not tested or not shown; ! = not confirmed by another sample. The list is not random: actives were taken first. Their share in the collection is about 4.7%. Rule as the data show it, unless noted: active = activation above about 30%; inactive = the rest.

SMILES	D1 agonist	TRHR PAM	D1 antagonist	D1 PAM	TRHR ag
CC(C)(C)/C(O)=C(/C#N)c1nc2ccccc2[nH]1	1	-5	3	0	1
COc1ccc(CCN2CCC(CNC(=O)c3cnn(-c4ccccc4)c3C3CCN(C(=O)OC(C)(C)C)CC3)CC2)cc1	38*	-1	-4	-6	3
CC1=C(c2ccc(C)c(C)c2)S(=O)(=O)N=C1N1CCC(C(=O)NC(C)c2ccccc2)CC1 (stereo not drawn)	2	4	-75*	-6	0
COc1cccc(-n2c(=O)c3c(C)c(C(=O)N(C)C)sc3n(CC(=O)NCC3CCCO3)c2=O)c1 (stereo not drawn)	2	-4	-30*	-15	0
COc1cccc(NC(=O)CN(C)C(C)C(=O)Nc2ccc(S(=O)(=O)N3CCCC3)cc2)c1 (stereo not drawn)	4	-2	-34*	13	0
COc1cc2c(cc1OC)-c1n[nH]c(=S)n1C(C)(C)C2	0	0	-59*	-12	-1
O=C(COC(=O)c1cccc([N+](=O)[O-])c1)Nc1ccc(Cl)cn1	3	-5	5	-14	1
CN(c1ccccc1)S(=O)(=O)c1cccc(NC(=O)CCNC(=O)c2ccc(Cl)cc2)c1	4	-2	-19	-3	0
CC(C)(C)c1ccc(C(=O)OC/C(O)=C(\C#N)c2nc3ccccc3s2)cc1	10	-3	-75*	-10	1
Cc1c(Cl)cccc1NC(=O)C(C)n1nc(C)c2c(C)n(-c3ccccc3)nc2c1=O (stereo not drawn)	2	-3	9	-2	0
COc1cc(C2NC(=O)NC(c3ccccc3)=C2C(C)=O)cc(Cl)c1OCC(=O)O (stereo not drawn)	-2	33*	38	2	0
CCOC(=O)Cn1c(C2CC(=O)N(c3ccc(C)cc3)C2)nc2ccccc21 (stereo not drawn)	9	1	-46*	-4	0
CSCSC1=C(C#N)C(c2ccc(Cl)cc2)C(C(C)=O)=C(C)N1 (stereo not drawn)	5	-1	-31*	-13	1
CN1/C(=C/C=C(C#N)C#N)C(C)(C)c2ccccc21	116*	5	5	12	0
COc1ccc(C(=O)NNC(=O)C(NC(=O)c2cc(OC)cc(OC)c2)C(C)C)cc1 (stereo not drawn)	1	1	-39*	-4	-1
CN(CC(=O)Nc1c(Cl)cccc1Cl)C(=O)c1sccc1-c1ccccc1	5	-9	6	4	-2
COc1ccc(Cn2ccc3nc(C)c(C(=O)N4CCN(c5ccccc5OC)CC4)cc3c2=O)cc1	-1	-2	-33*	-1	0
COc1cc(C(=O)N2CCN(c3ccc(Nc4ccccc4)nn3)CC2)cc(OC)c1OC	-1	0	.	0	0
CC(=O)c1c(C)[nH]c(C(=O)Nc2ccccc2Cl)c1C	1	10	-1	-7	-1
Cc1ccc(C(=O)Nc2ccc(C(=O)OCc3cc(=O)n4c5c(sc4n3)CCCC5)cc2)cc1	3	19	-18	-1	1
COc1cccc(OC)c1C(=O)Nc1sc2c(c1C(N)=O)CCN(Cc1ccccc1)C2	20	2	8	-4	11
O=S(=O)(c1ccc2c(c1)OCCO2)N1CCN(S(=O)(=O)c2ccc(Cl)cc2F)CC1	7	0	2	-5	0
Cc1nc2sccn2c(=O)c1S(=O)(=O)NCc1ccccc1Cl	2	2	8	-4	1
C=CCN1C(=O)c2cccc3c(N4CCCCC4)ccc(c23)C1=O	89*	-1	-12	-6	34*
COc1ccccc1NC(=O)c1cc2c(=O)n(Cc3cccs3)ccc2nc1C	0	13	-40*	-4	-1
SMILES	D1 agonist	TRHR PAM	D1 antagonist	D1 PAM	TRHR ag
CC1C(=O)N2CCCc3cc(S(=O)(=O)Nc4ccccc4F)cc1c32 (stereo not drawn)	5	5	6	-1	0
Cc1noc(C)c1COc1ccc(C(=O)O)cc1	1	32*	26	0	0
COc1ccc(N2CCN(S(=O)(=O)c3ccc4c(c3)NC(=O)CS4)CC2)cc1	5	1	-16	7	0
O=C(NNC(=O)c1ccncc1)Nc1cccc(C(F)(F)F)c1	0	12	-1	-8	0
COc1ccc(NC(=O)Nc2cccc(OCc3cc(=O)n4cccc(C)c4n3)c2)c(OC)c1	1	8	5	-1	0
CN(C(=O)CN1C(=O)NC(C)(c2cccc(Br)c2)C1=O)C1CCCCC1 (stereo not drawn)	6	-5	-57*	-3	0
Cc1onc(-c2ccccc2)c1C(=O)NNC(=S)NC(=O)/C=C/c1ccccc1	34*	14	-8	-3	5
N=c1c2c(-c3ccccc3)c(-c3ccccc3)n(Cc3ccccc3)c2ncn1CCCn1ccnc1	118*	-3	-10	2	5
CCOC(=O)C1(CCc2ccccc2)CCN(Cc2ccc(OC)cc2)CC1	-1	0	20	-5	0
CSc1ccc(CCNC(=O)C(C)n2nc(C)c3sc4ccccc4c3c2=O)cc1 (stereo not drawn)	3	-9	-9	-3	0
CCOc1cc(/C=C2/SC(=S)N(Cc3ccccc3)C2=O)ccc1O	23	1	4	12	29
O=C1CS(=O)(=O)C2(C(=O)Nc3ccccc32)N1c1cccc(Cl)c1 (stereo not drawn)	2	13	-22	-8	1
O=C(Nc1cccc(Cl)c1)Nc1csc([N+](=O)[O-])c1	27	-10	-47*	-4	2
Oc1ccccc1CNc1nc2ccccc2n1CCN1CCCCC1	3	6	4	4	-1
Cc1cc(N2CCN(C)CC2)nc2ccc(NC(=O)c3ccccc3F)cc12	0	10	-42*!	-4	0
CN(C)CCNC(=O)Cn1c(=O)c2cccn2c2ccc(F)cc21	37*!	0	5	-5	1
COc1cc(/C=C(/C(=O)O)c2ccc(-c3ccccc3)cc2)cc(OC)c1OC	-3	1	-42*	-8	0
N=c1c(C(=O)NCC2CCCO2)cc2c(=O)n3ccccc3nc2n1CCCO (stereo not drawn)	1	4	-5	-2	0
Cc1ccc(/C=C/C(=O)N2CCCC(C)C2)cc1 (stereo not drawn)	1	-1	-3	-2	0
Cc1ccc2nc(-c3ccc(NC(=O)COc4ccc(Br)cc4Br)cc3)sc2c1	8	2	56	0	-1
CC(=O)Cc1nsc(NC(=O)c2ccccc2)n1	2	4	-8	-4	1
Cc1cccc2sc(N(CCCN(C)C)C(=O)c3ccc(Cl)s3)nc12	37*!	-7	-1	-3	0
